Source: PubChem BioAssay (National Center for Advancing Translational Sciences (NCATS))
Compounds with a hit are over-represented: about 3.4% of the library has one in this group of screens.
Tau fibril FP – inhibitors of human tau fibril formation; K18 P301L tau heparin fibrillization, Alexa594 FP, 6 h; Potency, µM (top dose mostly 57.7 µM), usual class: inhibitors; 0.39% of 280,000 active; AID 1468; further: nearly all actives have a fitted effect of over 55% in size
Target sequence (P10636 561-689 P618L limits assumed): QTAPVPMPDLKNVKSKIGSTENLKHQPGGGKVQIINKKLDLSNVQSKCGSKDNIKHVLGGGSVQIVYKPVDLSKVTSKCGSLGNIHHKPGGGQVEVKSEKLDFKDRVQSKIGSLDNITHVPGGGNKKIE
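Recombinant K18 P301L […], labeled with Alexa 594 at 0.24 uM over 15 uM unlabeled; heparin inducer 20 uM final; 37 C, 6 hr; FP endpoint.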
JMJD2E inh – JMJD2E (human) inhibition; AID 2147; 1.6% of 230,000 active; JMJD2E catalytic domain, FDH-coupled NADH fluorescence (FDH is formaldehyde dehydrogenase); Potency, µM (titrated, usually from 57.1 µM), usual class: inhibitors; B2RXH2; active means well fitted inhibition curve with a large enough effect, not every such curve was filed as active; inconclusive means small, poorly fitted or top-dose-only effect, or another doubt; inactive means no such curve, though single readings can be large or run the other way; further: nearly all actives have a fitted effect of over 50% in size
Tau fibril ThT – inhibitors of human tau fibril formation, thioflavin T binding | P10636 | recombinant tau K18 P301L, heparin-induced fibrillization, ThT fluorescence | AID 1460 | Potency, µM (titrated, usually from 57.4 µM), usual class: inhibitors | 2.1% of 270,000 active; further: nearly all actives have a fitted effect of over 55% in size
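Tau K18 P301L fragment (15 uM unlabeled plus 0.24 uM Alexa 594-labeled) in 100 mM sodium acetate pH 7 with compound, fibrillization induced by 20 uM heparin for 6 hr at 37 C. Thioflavin T (30 uM) added, fluorescence read after 1 hr (ex 450, em 510 nm).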
Tau fluor counter – counter-screen for tau fibril formation inhibitors. Potency, µM (titrated, usually from 57.7 µM). tau K18 P301L (four-repeat tau fragment) Alexa594 fluorescence, heparin fibrillization. AID 1463. 0.93% of 280,000 active; further: nearly all actives have a fitted effect of over 55% in size
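Human K18 P301L tau (15 uM unlabeled plus 0.24 uM Alexa 594-labeled, final) in 100 mM sodium acetate pH 7 was mixed with compound and 20 uM heparin and incubated 6 hr at 37 C.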
RGS12 GoLoco inh – inhibitors of human Gai1-RGS12 GoLoco interaction (red fluorophore); Gai1:RGS12 GoLoco peptide FP, rhodamine, 10 min; P63096; AID 880; Potency, µM (series often up to 61.6 µM), hits mostly inhibitors; 0.44% of 230,000 active; active means well fitted inhibition curve with a large enough effect, not every such curve was filed as active; inactive means no such curve, though single readings can be large or run the other way; further: nearly all actives have a fitted effect of over 30% in size
Target sequence (P63096 whole entry, looked up): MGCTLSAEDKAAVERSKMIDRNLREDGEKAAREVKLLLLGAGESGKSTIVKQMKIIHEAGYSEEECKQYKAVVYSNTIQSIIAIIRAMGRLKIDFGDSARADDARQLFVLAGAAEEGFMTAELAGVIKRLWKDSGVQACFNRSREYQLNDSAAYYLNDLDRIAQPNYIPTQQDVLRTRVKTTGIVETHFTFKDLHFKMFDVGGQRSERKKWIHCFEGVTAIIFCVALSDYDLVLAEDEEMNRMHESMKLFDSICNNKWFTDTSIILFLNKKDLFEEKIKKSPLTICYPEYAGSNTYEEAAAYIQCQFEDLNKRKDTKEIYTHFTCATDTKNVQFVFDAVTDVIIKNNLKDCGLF
Hits are given with their value; ! = not active in a repeat; [ ] = another dose, or the depositor's remark. Unless noted, the call rests on the fitted dose curve; in most records, active means well fitted curve in the direction sought with a large enough effect; inconclusive means small, poorly fitted or top-dose-only effect, or another doubt; inactive means no such curve, though single readings can be large; an effect the other way counts as inactive or inconclusive.

For COc1ccccc1-c1nc2c(c(SCc3cc(C)ccc3C)n1)Cc1c(CO)cnc(C)c1O2 the results were Tau fibril FP inactive, Tau fibril ThT inconclusive and Tau fluor counter inactive.
Cc1[nH]c2ccccc2c1/C=C/c1cc[n+](C)cc1 was read as Tau fibril FP inactive, JMJD2E inh inactive, Tau fibril ThT inconclusive, Tau fluor counter inactive and RGS12 GoLoco inh 2.8µM.
CC(CNC(=S)Nc1cc(F)cc(F)c1)CSc1ccc(Cl)cc1 (stereo not drawn) was read as Tau fibril FP 28µM, JMJD2E inh inactive, Tau fibril ThT inactive, Tau fluor counter inconclusive and RGS12 GoLoco inh inactive.
For CCOC(=O)c1c(C)sc(-c2c(-c3ccc4c(c3)OCCO4)[nH]c3c2c(=O)[nH]c(=O)n3C)c1O the results were Tau fibril FP inactive, Tau fibril ThT inconclusive and Tau fluor counter inconclusive.
`COCc1cc(=O)n2[nH]c(-c3ccsc3-n3c(C)ccc3C)cc2n1` gave Tau fibril FP inconclusive, JMJD2E inh inconclusive, Tau fibril ThT 22µM, Tau fluor counter inconclusive and RGS12 GoLoco inh inactive.
Cn1c(C(=O)O)c(CC(=O)N2CCC(Cc3ccccc3)CC2)c2ccccc21 was read as Tau fibril FP inactive, JMJD2E inh 31.6µM, Tau fibril ThT inconclusive, Tau fluor counter inactive and RGS12 GoLoco inh inactive.
Cn1ncc(C(=O)N2CCN(c3ccc(F)cc3)CC2)c1C1CCN(C(=O)OC(C)(C)C)CC1 was read as Tau fibril FP inactive, Tau fibril ThT inactive and Tau fluor counter inactive.
Screening COC(=O)c1ccc(NC(=O)CCc2c(C)nc3c(c2C)c(=O)n(C)c(=O)n3C)cc1 returned Tau fibril FP inactive, Tau fibril ThT inactive and Tau fluor counter inactive.
`COc1cc(/C=C2/S/C(=N/S(=O)(=O)c3ccccc3)NC2=O)c([N+](=O)[O-])cc1OC` gave Tau fibril FP inconclusive, JMJD2E inh inactive, Tau fibril ThT 15.8µM, Tau fluor counter inconclusive and RGS12 GoLoco inh inactive.
For Cc1[nH]c2ccccc2c1/C=C/c1nc2ccccc2c(=O)n1CCO the results were Tau fibril FP inactive, JMJD2E inh inconclusive, Tau fibril ThT inconclusive, Tau fluor counter 10µM[quencher] and RGS12 GoLoco inh inactive.
For COc1ccc(-c2noc(CN(C)CCC3CCCCO3)n2)cc1 (stereo not drawn) the results were Tau fibril FP inactive[2.34 µM], JMJD2E inh inactive, Tau fibril ThT inactive, Tau fluor counter inactive[2.34 µM] and RGS12 GoLoco inh inactive.
`O=C(NNC(=O)c1cc(O)c(O)c(O)c1)NC1CCCCC1` gave Tau fibril FP inactive, JMJD2E inh 7.08µM, Tau fibril ThT inconclusive, Tau fluor counter inactive and RGS12 GoLoco inh inactive.
N#Cc1c(N)sc(=S)c2c1CCCC2 was read as Tau fibril FP inactive, JMJD2E inh inactive, Tau fibril ThT 14.1µM, Tau fluor counter inconclusive and RGS12 GoLoco inh inactive.
`O=C(O)CSc1cccc[n+]1[O-]` gave Tau fibril FP inactive, JMJD2E inh inactive, Tau fibril ThT inactive, Tau fluor counter inactive and RGS12 GoLoco inh inactive.
For Cc1ccc(C(=O)COC(=O)c2cnccn2)cc1 the results were Tau fibril FP inactive, JMJD2E inh inactive, Tau fibril ThT inactive, Tau fluor counter inactive and RGS12 GoLoco inh inactive.
`Oc1nc(Nc2ccc(F)cc2)sc1/C=C1\C=Nc2ccccc21` gave Tau fibril FP inactive, JMJD2E inh inactive, Tau fibril ThT 4.5µM, Tau fluor counter 7.1µM[quencher] and RGS12 GoLoco inh inactive.
Cc1noc(C)c1S(=O)(=O)NCCc1csc2nc(-c3ccc(Cl)cc3)nn12 was read as Tau fibril FP inconclusive, Tau fibril ThT inactive and Tau fluor counter inconclusive.
For CC(C)OC(=O)c1c2c(n3ccccc13)C(=O)c1ccccc1C2=O the results were Tau fibril FP inactive, JMJD2E inh inactive, Tau fibril ThT 11µM, Tau fluor counter inconclusive and RGS12 GoLoco inh inactive.
`CC(Oc1ccccc1)C(=O)Nc1ccccc1C(=O)OCc1cc(=O)n2nc(C(C)C)sc2n1` (stereo not drawn) gave Tau fibril FP inactive, Tau fibril ThT inactive and Tau fluor counter inactive.
Screening CC1(C)OC(C)(C)/C(=C/Nc2ccc(O)cc2)C1=O returned Tau fibril FP inconclusive, JMJD2E inh inconclusive, Tau fibril ThT 14µM, Tau fluor counter inconclusive and RGS12 GoLoco inh inactive.
For COc1ccccc1-c1nnc2n1N=C(c1ccc(O)c(O)c1)CS2 the results were Tau fibril FP inactive, JMJD2E inh 25µM, Tau fibril ThT inactive, Tau fluor counter inactive and RGS12 GoLoco inh inactive.
For CCOc1cc(N(CC)CC)ccc1/C=C(/C#N)c1nc2ccccc2[nH]1 the results were Tau fibril FP inactive, JMJD2E inh inactive, Tau fibril ThT inconclusive, Tau fluor counter 10µM[quencher] and RGS12 GoLoco inh inactive.
Screening O=C1NC(=Nc2ccc(Cl)cc2)/C(=C/c2ccco2)S1 returned Tau fibril FP inactive, JMJD2E inh inconclusive, Tau fibril ThT inconclusive, Tau fluor counter inactive and RGS12 GoLoco inh inactive.
Screening CCc1c(C)nc(SCc2nc(-c3ccccc3C)no2)[nH]c1=O returned Tau fibril FP inactive, Tau fibril ThT inactive and Tau fluor counter inactive.
For Cc1nn2c(=O)cc(CN(C)c3ccccc3)nc2s1 the results were Tau fibril FP inactive, Tau fibril ThT inactive and Tau fluor counter inactive.
`C(=C\c1nccc2c1[nH]c1ccccc12)/c1ccccc1` gave Tau fibril FP inactive, JMJD2E inh inconclusive, Tau fibril ThT inconclusive, Tau fluor counter 20µM[quencher] and RGS12 GoLoco inh inactive.
Screening CC(C)COc1ccc(C(=O)Nc2nnc(S(=O)(=O)N(C)Cc3ccco3)s2)cc1 returned Tau fibril FP inactive, Tau fibril ThT inconclusive and Tau fluor counter inactive.
For COc1cc(CN(C(=O)c2ccc(Cl)cc2)C2CCS(=O)(=O)C2)cc(OC)c1OC (stereo not drawn) the results were Tau fibril FP inactive, Tau fibril ThT inactive and Tau fluor counter inactive.
O=C(Cn1c(O)c(/C=C2\C=Nc3ccccc32)sc1=O)N1CCOCC1 was read as Tau fibril FP inactive, JMJD2E inh inactive, Tau fibril ThT inactive, Tau fluor counter inactive and RGS12 GoLoco inh inactive.
`COc1ccc(-n2cc(C(=O)NC(C)c3ccccc3)c3ccccc3c2=O)cc1` (stereo not drawn) gave Tau fibril FP inactive, Tau fibril ThT inconclusive and Tau fluor counter inactive.
CCc1cccc(CC)c1NC(=O)CSc1nc2ccc(N3C(=O)C4C(C3=O)[C@H]3C=C[C@@H]4C3)cc2s1 (stereo partly drawn) was read as Tau fibril FP inactive, JMJD2E inh inactive, Tau fibril ThT inactive, Tau fluor counter inactive and RGS12 GoLoco inh 2µM.
Screening CCCCC1=CC2=C(c3ccco3)C(=O)C(C)(OC(=O)c3ccc(OC)cc3)C(=O)C2=CN1Cc1ccccc1 (stereo not drawn) returned Tau fibril FP inactive[11.6 µM], JMJD2E inh 15.8µM!, Tau fibril ThT 12.6µM!, Tau fluor counter inactive[11.6 µM] and RGS12 GoLoco inh inactive[14.2 µM].
CCCOc1ccc(Nc2nc(SC)ncc2C(=O)OCC)cc1 was read as Tau fibril FP inactive, Tau fibril ThT inconclusive and Tau fluor counter inactive.
